Screening data deposited in PubChem by Columbia University Molecular Screening Center.
The list is not random: actives were taken first. Their share in the collection is about 1.5%.
TNFa cytotox: toxic to HUVEC cells under TNF alpha stimulation. cell count reduction, % at 2 µM. actives 0.17% (n = 93,000). HUVEC TNFalpha-stimulated, Hoechst cell count, imaging;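 active means cell count reduction exceeding the screen mean by over 5 SD, scaled to untreated wells per plate, cut at about 78% in these data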;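 further: cells counted after 24 h of TNF alpha exposure following the 1 h pretreatment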
VCAM1 TNFa inh: reduces TNF alpha induced VCAM1 expression in HUVEC | AID 802 | HUVEC TNFa-induced VCAM-1 immunofluorescence, high-content imaging | inhibition, % at 2 µM | actives 0.48% (n = 95,000);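 active means inhibition above the batch mean plus 3 SD, with images confirmed as a hit by eye, cut at about 37% in these data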;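 further: 0% = TNF-stimulated DMSO wells and 100% = unstimulated control wells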
NFkB transloc pot: enhances IL-1B driven NFkB nuclear translocation. activation, % at 2 µM. actives 0.3% (n = 94,000). HUVEC IL-1B NFkB p65 nuclear translocation imaging;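 active means activation above 40%, about the mean plus 3 SD, also judged a hit on visual image review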;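 further: percent activation is computed from the nuclear over cytoplasmic p65 intensity ratio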
IL1B NFkB inh: blocks IL-1B driven NFkB nuclear translocation in HUVEC cells | HUVEC IL-1B NFkB p65 nuclear translocation imaging | inhibition, % at 2 µM | actives 0.43% (n = 94,000);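 active means inhibition above about 30% together with a positive call from visual inspection of the well image, limit read from the data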;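 further: nuclear over cytoplasmic p65 intensity ratio measured by imaging; 0% = IL-1B stimulated DMSO wells and 100% = unstimulated DMSO wells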
HUVEC tox IL1B: toxic to HUVEC cells under IL-1B stimulation; HUVEC cell count loss, Hoechst imaging, IL-1B stimulated; cell count reduction, % at 2 µM; actives 0.41% (n = 94,000); AID 845;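 active means cell count reduction more than 3 SD above the screen-wide mean, cut at about 70% in these data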;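 further: normalized per plate to untreated control cells as the no-loss baseline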
* marks the source's active call; other numbers are inactive results; ? = inconclusive; . = not tested or not shown.

SMILES | TNFa cytotox | VCAM1 TNFa inh | NFkB transloc pot | IL1B NFkB inh | HUVEC tox IL1B
Cc1ccc(SCc2ccc(C(=O)NCc3ccncc3)cc2)cc1 | 0.6 | 13.7 | -6.4 | 6.4 | 6.6
C=CCn1c(SCC(=O)Nc2cc(C)on2)nc2sc3c(c2c1=O)CCCC3 | -12.1 | -24.9 | -23.2 | 23.2 | -12.2
Cc1ccc(CNC(=O)c2ccc(Br)o2)cc1 | -27.7 | -7.4 | 7.7 | -5.5 | -96.2
CCNc1ccc(C(=O)OCC)cc1NC(=O)c1cccc(S(=O)(=O)N2CCOCC2)c1 | 2.2 | 4.6 | 4.6 | -4.6 | -22.0
Cc1cc(NS(=O)(=O)c2ccc(NC(=O)CCCOc3ccccc3)cc2)no1 | 1.4 | 7.1 | 44.7* | -44.7 | 9.4
O=C(OCn1ncc(Cl)c(Cl)c1=O)c1ccccc1Cl | 19.5 | 17.3 | -90.3 | 90.3* | -6.4
CCc1ccc(C(C(=O)NCCOC)N(C(=O)Cn2nnc3ccccc32)c2cccnc2)cc1 (stereo unspecified) | -37.0 | 2.2 | 5.0 | -5.0 | 15.7
O=C(C1Cc2ccccc2CN1S(=O)(=O)c1cccs1)N1CCCCC1 (stereo unspecified) | 14.7 | -7.4 | 9.3 | -9.3 | 20.3
Cc1ccc(C2NNC(=O)C2NC(=O)c2ccccc2)cc1 (stereo unspecified) | -10.7 | -14.4 | -7.6 | 7.6 | 0.3
CCOCCc1nnc(NC(=O)COC)s1 | -6.6 | 7.3 | -0.8 | 0.8 | 84.4*
C=CCOc1nc2c(c(=O)n(C)c(=O)n2C)n1C | . | -37.2 | 1.0 | -1.0 | 85.1*
CN(C)c1ccc(-c2ccccc2)nn1 | -14.2 | 12.5 | 0.3 | -0.3 | 10.3
COC(=O)c1sccc1NC(=O)c1sccc1C | -18.8 | -6.6 | -15.9 | 15.9 | 94.1*
Cc1ccc(CS(=O)(=O)Cc2ccc(C(=O)NCc3ccco3)o2)cc1 | -40.9 | -6.8 | 12.5 | -12.5 | 1.5
Cc1ccc2nc(SCC(=O)Nc3cc(C(F)(F)F)ccc3N3CCOCC3)[nH]c2c1 | 53.9 | 90.7* | -3.1 | 3.1 | 33.5
COc1ccc(C2=Nn3c(nnc3-c3ccc(OC)cc3)SC2)cc1 | 33.9 | 39.6* | 2.3 | -2.3 | 3.5
C=CCc1ccc(OCCCCCN2CCOCC2)c(OC)c1 | -10.7 | 17.7 | -6.7 | 6.7 | -10.5
CC12CCC(C(=O)N(CSC(=S)N/N=C\c3ccccc3)C1=O)C2(C)C (stereo unspecified) | 4.7 | 7.8 | -2.6 | 2.6 | 12.0
C=CCOc1c2ccc(C(=O)NCc3ccccc3OC)cc2nn1C | 71.6 | 68.3* | -0.7 | 0.7 | -38.2
COC(=O)c1c(NC(=O)c2ccc(S(=O)(=O)N3CCOCC3)cc2)sc2c1CCN(C)C2 | 7.1 | 54.1* | 11.4 | -11.4 | -6.4
CC(C)CC(=O)NC1(C(F)(F)F)C(=O)N(Cc2ccccc2)C2=C1C(=O)CC(C)(C)C2 (stereo unspecified) | -19.7 | 0.2 | -32.8 | 32.8* | -38.0
COc1ccc(-n2sc3c(c2=S)-c2cc(OC)ccc2NC3(C)C)cc1 | -0.3 | 6.7 | -1.8 | 1.8 | -9.3
O=C(CC1SC(N2CCCCC2)=NC1=O)Nc1cccc(C(=O)O)c1 (stereo unspecified) | -61.5 | 12.1 | 13.9 | -13.9 | -14.7
CCOC(=O)C1CCN(C(=O)COc2ccc(S(=O)(=O)NC(C)(C)C)cc2)CC1 | 6.7 | 12.4 | -6.1 | 6.1 | -7.3
CCC(C)C1C(C#N)=C(N)Oc2n[nH]c(-c3ccccc3)c21 (stereo unspecified) | 29.4 | 55.9* | -3.4 | 3.4 | 0.3
SMILES | TNFa cytotox | VCAM1 TNFa inh | NFkB transloc pot | IL1B NFkB inh | HUVEC tox IL1B
OCCN=C(c1ccccc1)C12CN3CN(CN(C3)C1)C2 | -43.5 | 59.9* | ? | -41.0 | -11.6
O=C(Nc1ccc2nc(-c3ccc(Br)o3)[nH]c2c1)c1ccco1 | 4.2 | -26.0 | 3.5 | -3.5 | -44.4
Cc1csc(NC(=O)CSc2nnc(CCNC(=O)c3cccs3)n2C)n1 | 4.2 | 16.3 | -99.2 | 99.2* | 88.8*
COc1cc(N(C)C)c(NC(C)=O)cc1C(=O)O | -4.8 | 22.4 | 9.8 | -9.8 | 84.8*
O=C1Nc2ccc(S(=O)(=O)N3CCCC3)c3cccc1c23 | -12.5 | -14.3 | 5.4 | -5.4 | 11.7
O=C1CCCCN1CCc1c[nH]c2ccccc12 | 0.7 | -1.6 | 5.0 | -5.0 | 86.1*
CCN=c1sc2ccccc2n1CC(O)COc1ccccc1 (stereo unspecified) | 7.2 | 2.5 | -8.9 | 8.9 | -129.1
O=C(N/N=C/C=C/c1ccccc1)c1n[nH]c2c1CCC2 | 25.3 | 68.2* | -33.7 | 33.7* | 47.3
CC1CCCN(C(=O)CSCC(=O)N=c2sc3ccccc3n2C)C1 (stereo unspecified) | -38.7 | 5.0 | 18.0 | -18.0 | -102.1
